Measured values from ChEMBL document CHEMBL3988442, “University of Dundee, Small-Polar-MMV Screening Library” (2021).
Among all 48,000 compounds or so, about 13,000 (27%) showed an effect of 50% or more. Some of the results follow.

system: Wolbachia pipientis; assay: Anti-Wolbachia Cell-Based Screen; type: functional; parameters: scale not given: in the data most compounds retested in dose-response had high values; settings: 5 µM

Structure (SMILES) | Percent Effect [%]
CCC(C(=O)NC(C)(C)C)n1cccc(OC)c1=O (configuration not stated) | -8.788
CN(Cc1nncn1C)c1nccc(C2CCCC2)n1 | -0.6799
C=C(C)CN(CC)Cc1nc(C)no1 | 10.24
OC1(CN2CCCC2)CCCN(c2ncnc3[nH]cnc23)C1 (configuration not stated) | -10.69
CS(=O)(=O)Cc1ccc(NC(=O)c2cccnc2)cc1F | 11.8
CN(C)C(=O)CNC(CC(F)(F)F)c1ccc(Cl)cc1 (configuration not stated) | 1.329
CCCn1ccnc1-c1nccn1CCn1cnnc1 | 87.43
O=C(CCCc1ccccn1)N1CCC(n2cccc2)CC1 | 17.05
CC(=O)c1ccc(NCc2cc3n(n2)CCCN(S(C)(=O)=O)C3)nc1 | -0.5632
Cc1ccc(S(=O)(=O)N2CC[C@@H](O)C2)c(F)c1 | -13.3
CCS(=O)(=O)N1CCCC(c2nccn2Cc2ccccn2)C1 (configuration not stated) | -4.348
CCCc1nc(CN(C)CCOc2ccccc2)cs1 | -8.28
Cc1cc(C(=O)N(CCN(C)C)Cc2ccc(Cl)cc2)no1 | -11.55
Cc1cc(CN2CC[C@H]3C[C@H](C(=O)Nc4cccnc4C)O[C@@H]3C2)no1.O=C(O)C(F)(F)F.O=C(O)C(F)(F)F | 0
CC(NCCn1c(=O)oc2ccccc21)c1ccccn1 (configuration not stated) | -1.92
CCc1cc(NC(=O)C2CCCN(C(=O)NCC(C)C)C2)[nH]n1 (configuration not stated) | 96.52
CC[C@@]1(O)CCN(CCCOc2ccc(C(N)=O)cc2)C[C@H]1O | 95.4
Cc1n[nH]c(CN2CCN(Cc3ccccc3)[C@@H]3CS(=O)(=O)C[C@@H]32)n1 | -3.3
Cc1cc(CN(C)C(=O)C2CCCN(C(=O)c3ccc(Cl)cc3)C2)no1 (configuration not stated) | -5.924
O=C(NCc1ccccc1CN1CCCC1=O)Nc1nncs1 | -15.38
O=C(C1CCOCC1)N1CCCC1c1cncc(CN2CCCC2)n1 (configuration not stated) | 74.28

Structure (SMILES) | Percent Effect [%]
Cc1ccc2c(c1)OCCCC2NCc1nnc2n1CCCCC2 (configuration not stated) | -3.349
O=C(NCc1ccccc1)c1nc2c(o1)CN(C(=O)c1cccnc1)C2.O=C(O)C(F)(F)F | -11.3
Cc1cc(CN[C@H](C(N)=O)[C@@H](C)O)c(C)s1 | -13.15
Cc1noc(CCCC(=O)NC(C)c2nnc3n2CCCCC3)n1 (configuration not stated) | -8.198
CCN1N=C(C(=O)N2CCCC(c3noc(C)n3)C2)CCC1=O (configuration not stated) | -1.234
COc1c(C2CCCN2Cc2cn3ccsc3n2)c(C)nn1C (configuration not stated) | 3.624
O=C(CO[C@@H]1CC[C@H]2[C@H]1OCCN2CC1CCOCC1)N1CCCC1.O=C(O)C(F)(F)F | -8.196
Cc1nc(N2CCCC2)nc(N2CCC(O)(C(=O)O)CC2)c1C | -11.99
CC(=O)N1CCCC2(CCN(C(=O)c3nccnc3N)CC2)C1 | -5.274
CN(C)c1cc(C(=O)N2CCCCC2CNS(C)(=O)=O)ccn1 (configuration not stated) | 130
O=c1[nH]nc(SCC2CCCCO2)n1C1CC1 (configuration not stated) | 3.518
CN1CCCCC(C2CCN(S(=O)(=O)c3cn(C)cn3)CC2)C1=O (configuration not stated) | 106.2
CC(OCc1ccccc1)C(=O)NCc1ccc(N(C)C)cc1 (configuration not stated) | 130.9
COc1cc2c(c(OC)c1OC)CCN(CCn1cncn1)CC2 | 66.41
CCOCCNC(=O)[C@@H]1CCCN1c1nccc(Nc2ccccc2)n1 | 123.1
CCOc1ncccc1CNS(=O)(=O)N1CCOCC1 | -0.8612
Cc1nnc(CCNC2CCN(c3ncnc4c(C)csc34)CC2)s1 | -2.082
CSC1(CNC(=O)N(C)Cc2ccc(C)s2)CCOCC1 | -11.34
CCC(C)NC(=O)Cn1ncc2c1c(C)nn2CC (configuration not stated) | 78.16
CCc1nnc(Nc2cccc(C3CCN(CCO)CC3)n2)s1 | -9.2
COCC(=O)NC[C@H]1CC[C@H](c2nnc(-c3ccncc3)o2)CC1 | 130.9

Structure (SMILES) | Percent Effect [%]
COc1ccc(C(=O)N(Cc2cnn(C)c2)C(C)C)cc1OC(F)F | 110.3
CCCn1nccc1C(=O)N1CCN(C(=O)C2CC2)[C@@H]2CS(=O)(=O)C[C@@H]21 | 17.33
COCC(=O)N1CCC2(CCc3ccc(F)cc32)CC1.Cl | -16.21
Cc1nc2n(n1)CC(NCc1cc(Cl)c3c(c1)OCCCO3)CC2 (configuration not stated) | 2.469
NC(=O)c1ccc(N2CCCCC2)c(NC(=O)c2cc(F)ccc2F)c1 | -3.666
COC(CNC(=O)c1cc(C)on1)c1ccccc1C (configuration not stated) | 2.502
CS(=O)(=O)N[C@H]1CN(CCOCc2ccccc2)C[C@@H]1C1CC1 | -6.261
CCc1ccccc1OC1CN(C(=O)c2cccs2)C1 | 3.168
CN(Cc1ccsc1)C(=O)c1cc2c([nH]c1=O)CCCC2=O | 2.933
O=C1OCCN1c1cccc(CNS(=O)(=O)Cc2ccc(F)cc2)c1 | -0.8668
CC(=O)N1CCCC1c1ccc(Br)cn1 (configuration not stated) | 103.5
O=C1CCNc2cc3c(cc2CN1Cc1ccco1)OCO3 | 103.2
Cn1cc(C2COC3(CCN(C(=O)Cc4ccccc4)CC3)C2)cn1 (configuration not stated) | 95.06
CCc1[nH]c2c(CNC(=O)C3CNC(=O)C3)cc(C)cc2c1C (configuration not stated) | -7.809
CCCOC1CCCN(c2nc(CC)nc3c2cnn3C)C1 (configuration not stated) | 107.1
CC(=O)NC[C@H]1COCc2nc3cc(S(C)(=O)=O)ccc3n21 | -22.59
COc1ccc(N(c2ccc(C)cc2)c2ccc(C(=O)O)s2)cc1 | 128.9
Cl.c1cc(NCc2ccncc2)nc(C2CCCNC2)c1 (configuration not stated) | 93.58
CC(C)Oc1ncc(C(=O)N2CCC(NC(=O)C3CC3)CC2)cc1Cl | -2.3
COCC(=O)N1CCO[C@H]2[C@H](OCc3cccnc3)CC[C@@H]21.O=C(O)C(F)(F)F | -4.337
